Data on ten molecules can be found in PubChem BioAssay (NCATS).

Assay [1] in a line: AP1 Signaling Pathway (AID 357). Note: % is set by controls: 0 for no effect and ±100 for the full control effect. Particulars: ME-180 AP-1-bla reporter, EGF-induced, beta-lactamase ratio, 5 h; at 17.2 µM (top of the series) unless noted. An outline of the steps: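 ME-180 cells with beta-lactamase reporter under AP-1 response element, stimulated with EC50 EGF; compounds tested in titration series, 5 h at 37 °C. CCF4 substrate added 2.5 h at room temperature; 460/530 nm emission ratio gave %activity and AC50.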

Assay [2] in a line: Stat Signaling Pathway (AID 446).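 Note: ME-180 cervical cancer cells given 40 pM IL-6 alongside compound; SIE-controlled beta-lactamase reporter measured as 460/530 nm FRET emission ratio; % is set by controls: 0 for no effect and ±100 for the full control effect.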 An outline of the steps:
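FRET read-out (405 nm excitation, 460/530 nm emission) of a beta-lactamase reporter under a STAT-inducible element in ME-180 cervical carcinoma cells. Cells with compound receive 40 pM IL-6 for 5 h. Values are normalised to AC90 stimulation and AC90 JAK-inhibitor controls.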

In assay [3] the target is Glucocorticoid receptor (Homo sapiens) (UniProt P04150). In words: GR-GFP Redistribution (AID 450;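 active = compounds whose dose series gives a full or clear partial fitted curve of increased nuclear translocation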; note: potency is the fitted concentration of half-maximal effect). Particulars: U2OS GR-GFP nuclear translocation, laser cytometry, 2 h.
Glucocorticoid receptor (Homo sapiens), sequence (P04150 whole entry, looked up, the tested form may be a part): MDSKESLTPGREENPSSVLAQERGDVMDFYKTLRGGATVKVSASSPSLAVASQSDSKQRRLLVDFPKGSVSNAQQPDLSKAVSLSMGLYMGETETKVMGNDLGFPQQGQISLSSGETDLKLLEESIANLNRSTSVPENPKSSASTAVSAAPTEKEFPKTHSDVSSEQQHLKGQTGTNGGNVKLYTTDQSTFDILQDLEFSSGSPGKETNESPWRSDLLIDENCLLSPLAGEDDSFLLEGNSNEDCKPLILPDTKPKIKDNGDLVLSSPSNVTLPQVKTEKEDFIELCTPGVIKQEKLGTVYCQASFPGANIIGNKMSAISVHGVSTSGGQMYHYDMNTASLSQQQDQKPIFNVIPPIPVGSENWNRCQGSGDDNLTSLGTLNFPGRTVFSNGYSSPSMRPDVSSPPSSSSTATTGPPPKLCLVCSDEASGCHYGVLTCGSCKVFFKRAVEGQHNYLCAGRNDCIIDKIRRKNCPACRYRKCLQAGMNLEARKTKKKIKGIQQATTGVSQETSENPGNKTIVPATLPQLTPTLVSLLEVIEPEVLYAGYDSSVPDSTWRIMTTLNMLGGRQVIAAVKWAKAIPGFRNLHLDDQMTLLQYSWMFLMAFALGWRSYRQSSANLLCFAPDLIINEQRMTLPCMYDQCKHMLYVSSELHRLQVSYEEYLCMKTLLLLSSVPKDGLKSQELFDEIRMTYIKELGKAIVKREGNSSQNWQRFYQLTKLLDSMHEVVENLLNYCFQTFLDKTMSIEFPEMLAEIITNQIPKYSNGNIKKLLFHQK
The nature of assay [4]: NFAT Signaling Pathway (AID 444).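 Note: carbachol stimulus at about its EC50 of 1 µM final; % is set by controls: 0 for no effect and ±100 for the full control effect.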 Particulars: Jurkat NFAT-bla M1, carbachol, beta-lactamase ratio, 5 h; at 17.2 µM (top of the series) unless noted. The procedure, abridged: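 Jurkat cells carrying an NFAT-driven β-lactamase reporter and co-transfected muscarinic M1 receptor were treated with compound plus carbachol (1 uM final, an EC50 level) for 5 h at 37 °C. CCF4 loading followed for 1 h at RT; 460/530 nm ratio gave %activity.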

The target in assay [5] is Glucocorticoid receptor (Homo sapiens) (UniProt P04150). The experiment in a line: GR-EFC Redistribution (AID 451; calls by dose curve; note: potency is the fitted concentration of half-maximal effect). Particulars: CHO-K1 GR-EFC translocation, beta-gal luminescence, 2 h. The procedure, abridged: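 CHO-K1 cells stably expressing nuclear-localized β-gal enzyme acceptor and GR fused C-terminally to the enzyme donor fragment; ligand-driven nuclear translocation restores β-gal by complementation. Compounds titrated up to 46 uM final, 2 h at 37 °C; luminescence read.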

For assay [6], the target named is Mitogen-activated protein kinase 10 (Mus musculus) (UniProt Q61831). The experiment in a line: JNK3 AlphaScreen Assay (AID 530).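 Note: kinase came from lysate of stimulated human HepG2 cells; signal reports phosphorylation of biotinylated GST-cJun 1-79 at Ser73 with 10 µM ATP; % is set by controls: 0 for no effect and ±100 for the full control effect.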 The procedure, abridged:
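Phosphorylation of biotinylated GST-cJun(1-79) at Ser73 is measured by AlphaScreen proximity luminescence. Enzyme is JNK3 in HepG2 lysates activated with interleukin-1beta and tumor necrosis factor alpha; ATP is 10 uM final.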

The target of assay [7] is 3',5'-cyclic-AMP phosphodiesterase 4B (Homo sapiens) (UniProt Q07343). In words: qHTS Assay for Inhibitors of PDE-IV (AID 607; active = well fitted activation curve with a large enough effect in the main read-out, with a control signal flat, not every such curve was filed as active; note: % of control where 0% means no effect). The procedure, abridged: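 Cell-based read-out of cAMP via a modified cyclic nucleotide-gated channel and membrane potential dye (535/590 nm) in HEK293 cells expressing PDE4 endogenously. Compounds tested up to 22.9 uM final; 100 uM RO 20-1724 reference.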
3',5'-cyclic-AMP phosphodiesterase 4B (Homo sapiens), sequence (Q07343 whole entry, looked up): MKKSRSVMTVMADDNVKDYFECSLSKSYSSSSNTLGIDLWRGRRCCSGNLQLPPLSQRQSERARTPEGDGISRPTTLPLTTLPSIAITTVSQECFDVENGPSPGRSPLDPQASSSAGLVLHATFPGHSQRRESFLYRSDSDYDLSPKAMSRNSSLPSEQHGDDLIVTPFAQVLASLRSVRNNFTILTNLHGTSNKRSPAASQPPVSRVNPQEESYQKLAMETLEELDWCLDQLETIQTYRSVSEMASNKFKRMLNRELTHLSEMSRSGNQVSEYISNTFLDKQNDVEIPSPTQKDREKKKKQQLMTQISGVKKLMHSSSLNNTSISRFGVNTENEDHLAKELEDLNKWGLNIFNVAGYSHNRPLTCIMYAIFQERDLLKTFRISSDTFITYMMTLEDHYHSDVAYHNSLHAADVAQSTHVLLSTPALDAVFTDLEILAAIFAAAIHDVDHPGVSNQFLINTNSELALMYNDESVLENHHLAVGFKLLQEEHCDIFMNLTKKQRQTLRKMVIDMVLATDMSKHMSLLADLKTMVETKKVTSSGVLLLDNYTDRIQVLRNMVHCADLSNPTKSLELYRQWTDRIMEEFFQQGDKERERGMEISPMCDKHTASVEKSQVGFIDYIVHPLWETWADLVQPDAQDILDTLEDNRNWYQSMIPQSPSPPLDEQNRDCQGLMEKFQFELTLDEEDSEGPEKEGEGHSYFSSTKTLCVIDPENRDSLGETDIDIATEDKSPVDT

For assay [8], the target named is Guanine nucleotide-binding protein G(i) subunit alpha-1 (Homo sapiens) (UniProt P63096). In words: qHTS Assay for Inhibitors of RGS12 GoLoco Motif Activity (Green Fluorophore) (AID 879; active = well fitted curve in the direction sought with a large enough effect; an effect the other way counts as inactive or inconclusive;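 note: 0% = labeled peptide with Gαi1 and full inhibition = labeled peptide alone without protein; negative values mean loss of peptide binding seen as reduced polarization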). The procedure, abridged: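 A drop in FITC polarization marked displacement of the FITC-tagged RGS12 GoLoco peptide (10 nM) from Gαi1 (50 nM). Compounds were incubated 10 min at room temperature in Tris pH 7.5 buffer containing 150 mM NaCl, 0.1 mM GDP and 0.05% NP40; unlabeled peptide titration served as control.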
Guanine nucleotide-binding protein G(i) subunit alpha-1 (Homo sapiens), sequence (P63096 whole entry, looked up): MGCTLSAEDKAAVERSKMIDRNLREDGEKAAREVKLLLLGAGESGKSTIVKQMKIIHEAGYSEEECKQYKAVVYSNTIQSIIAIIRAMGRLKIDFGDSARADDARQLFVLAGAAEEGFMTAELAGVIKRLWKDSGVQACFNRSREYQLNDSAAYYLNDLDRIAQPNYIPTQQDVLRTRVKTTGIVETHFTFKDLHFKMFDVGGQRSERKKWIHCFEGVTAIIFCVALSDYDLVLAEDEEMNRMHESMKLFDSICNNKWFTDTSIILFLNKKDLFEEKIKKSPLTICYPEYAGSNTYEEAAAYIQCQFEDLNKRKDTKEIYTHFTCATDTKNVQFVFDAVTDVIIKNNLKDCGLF

Assay [9] can be described thus: qHTS Assay for Identification of Small Molecule Agonists for Thrombopoietin (TPO) Signaling Pathway (AID 917; active = well fitted curve in the direction sought with a large enough effect; an effect the other way counts as inactive or inconclusive; note: % is set by controls: 0 for no effect and ±100 for the full control effect). An outline of the steps: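 First, Ba/F3 cells with human TPO receptor were held overnight without IL-3. Next, compounds and TPO (26 pM final) were added. After 24 hrs at 37 C, luciferase detection reagent was added and luminescence measured following 10 min at room temperature.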

Assay [10] deals with Muscarinic acetylcholine receptor M1 (Rattus norvegicus) (UniProt P08482). In words: qHTS Assay for Antagonists of Acetylcholine Muscarinic M1 Receptor: Kinetic Measurement of Intracellular Calcium Response (AID 943; active = well fitted curve in the direction sought with a large enough effect; an effect the other way counts as inactive or inconclusive; note: potency is the fitted concentration of half-maximal effect; nearly all actives have a fitted effect of over 75% in size). The procedure, abridged:
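Antagonism is measured as inhibition of the carbachol-evoked calcium rise in CHO cells transfected with rat M1. Cells are dye-loaded, exposed to compound for 10 min, then stimulated with 100 nM carbachol (EC80).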

Assay [11] shares this target. The experiment in a line: qHTS Assay for Antagonists of Acetylcholine Muscarinic M1 Receptor: Measurement of IP-One Response (AID 944; active = well fitted curve in the direction sought with a large enough effect; an effect the other way counts as inactive or inconclusive; note: nearly all actives have a fitted effect of over 75% in size). An outline of the steps: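 Antagonist mode with rat M1 receptor transfected into CHO cells. Compound is added first for 10 min, carbachol at its EC80 follows for 30 min, and lysis reagents then allow TR-FRET detection of accumulated IP1.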

Assay [12] addresses Pyruvate kinase (Leishmania mexicana) (UniProt Q27686). In words: qHTS Validation Assay for Inhibitors of Leishmania Mexicana Pyruvate Kinase (AID 945; active = well fitted curve in the direction sought with a large enough effect; an effect the other way counts as inactive or inconclusive;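 note: 0% = DMSO only neutral control wells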). An outline of the steps:
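Eight-point qHTS titrations in triplicate, data normalized to DMSO neutral control. Reaction: 0.2 nM LmPYK E451W mutant, 0.5 mM PEP, 0.1 mM ADP, 7 mM MgCl2, pH 7.2, one hour at room temperature; luminescent ATP detection.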

In assay [13] the target is Pyruvate kinase PKM (Homo sapiens) (UniProt P14618). The experiment in a line: qHTS Assay for Activators of Human Muscle Pyruvate Kinase (AID 954; active = well fitted curve in the direction sought with a large enough effect, not every such curve was filed as active;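 note: 0% = uninhibited enzyme and -100% = no enzyme or full thiadiazolimine inhibition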). An outline of the steps:
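ATP production by PKM2 detected via luciferase luminescence after 1 h room-temperature reaction (0.1 nM enzyme, PEP at Km 0.5 mM, ADP 0.1 mM, pH 7.2 imidazole buffer). Inhibition scaled to no-enzyme control; activation referenced to 0.3 nM enzyme wells.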

In assay [14] the target is Alpha-galactosidase (Coffea arabica) (UniProt Q42656). The experiment in a line: Counterscreen for Glucocerebrosidase Inhibitors: qHTS Assay for Coffee Bean alpha-Galactosidase at pH 4.5 (AID 957; active = well fitted curve in the direction sought with a large enough effect; an effect the other way counts as inactive or inconclusive;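 note: plate controls were enzyme alone for no effect and no enzyme for full effect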). The procedure, abridged:
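Enzyme is added first (2 nM final), then compounds titrated from 0.7 nM to 77 uM, then 80 uM 4-methylumbelliferyl alpha-D-galactopyranoside; after 20 min at room temperature a pH 10 NaOH/glycine stop precedes fluorescence reading at 365/440 nm.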

Assay [15] concerns the target Alpha-galactosidase A (Homo sapiens) (UniProt P06280). The experiment in a line: Counterscreen for Glucocerebrosidase Inhibitors: qHTS Assay for Human alpha-Galactosidase at pH 4.5 (AID 992; active = well fitted curve in the direction sought with a large enough effect; an effect the other way counts as inactive or inconclusive; note: 0% is about no effect). An outline of the steps: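 Fluorogenic 1536-well qHTS at pH 4.5 (citrate, Tween-20): 2 nM enzyme, 80 uM 4-MU-alpha-galactoside, 20 min room temperature, NaOH/glycine stop. Titration 0.7 nM to 77 uM, data normalized to no-enzyme and full-activity controls, Hill-fitted AC50.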

In assay [16] the target is alpha-glucosidase (Oryza sativa, rice) (UniProt Q653V4). In words: Counterscreen for Glucocerebrosidase Inhibitors: qHTS Assay for Rice alpha-Glucosidase at pH 5.0 (AID 997; active = well fitted curve in the direction sought with a large enough effect; an effect the other way counts as inactive or inconclusive;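 note: 0% = full activity with enzyme and -100% = basal without enzyme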). The procedure, abridged:
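Endpoint fluorogenic assay at pH 5.0: compounds (0.7 nM to 77 uM) titrated against 4 nM rice enzyme and 400 uM 4-MU-alpha-glucoside for 20 min at room temperature; NaOH/glycine stop, read ex 365/em 440 nm, Hill-fitted AC50.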

Assay [17] deals with Alpha-galactosidase (Coffea arabica) (UniProt Q42656). The experiment in a line: Counterscreen for Glucocerebrosidase Inhibitors: qHTS Assay for Coffee Bean alpha-Galactosidase at pH 5.9 (AID 998; active = well fitted curve in the direction sought with a large enough effect; an effect the other way counts as inactive or inconclusive;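 note: plate controls were uninhibited enzyme for no effect and no-enzyme basal signal for full effect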). The procedure, abridged:
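In 50 mM citric acid pH 5.9 with 0.005% Tween-20, coffee bean enzyme hydrolyses 80 uM 4-MU alpha-D-galactopyranoside over 20 min at RT. Activity is normalized to controls; AC50 comes from Hill-modelled concentration-response data.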

Assay [18] can be described thus: qHTS Assay for Identification of Small Molecule Agonists for Hypoxia Response Element Signaling Pathway (AID 914; active = well fitted activation curve with a large enough effect in the signal ratio, with a control signal flat, not every such curve was filed as active; the % refers to the signal ratio; note: % of control where 0% means no effect). Particulars: ME-180 (cervical carcinoma) HRE-bla reporter, beta-lactamase ratio, CoCl2, 17 h; activation: stronger effect = higher value. An outline of the steps:
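HRE-bla ME-180 cells with beta-lactamase reporter under hypoxia response element, compounds with EC50 CoCl2 for 17 hours at 37 C. CCF4 substrate, 460nm/530nm emission ratio gave %Activity; AC50 from titration series.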

A number with no mark means an inactive call. Records with an inconclusive call do not appear. Activity calls are given as the source filed them. Unless noted, calls come from the whole dose curve; as a rule, active = well fitted curve in either direction with a large enough effect (not every such curve was filed as active); inconclusive = small, poorly fitted or top-dose-only effect, or another doubt; inactive = flat fitted curve, though single readings scatter.

Alpha-galactosidase (Coffea arabica), sequence (Q42656 whole entry, looked up): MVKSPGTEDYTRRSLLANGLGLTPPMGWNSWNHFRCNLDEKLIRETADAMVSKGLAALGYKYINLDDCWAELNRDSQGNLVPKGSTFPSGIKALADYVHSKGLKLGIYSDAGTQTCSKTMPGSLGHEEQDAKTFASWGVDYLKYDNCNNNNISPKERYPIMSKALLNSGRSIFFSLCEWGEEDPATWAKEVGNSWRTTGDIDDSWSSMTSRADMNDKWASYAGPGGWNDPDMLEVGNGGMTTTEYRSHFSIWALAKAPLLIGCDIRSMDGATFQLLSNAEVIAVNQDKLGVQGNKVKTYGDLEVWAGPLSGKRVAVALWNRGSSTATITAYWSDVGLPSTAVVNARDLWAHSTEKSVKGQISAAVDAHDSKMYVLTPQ
Pyruvate kinase PKM (Homo sapiens), sequence (P14618 whole entry, looked up): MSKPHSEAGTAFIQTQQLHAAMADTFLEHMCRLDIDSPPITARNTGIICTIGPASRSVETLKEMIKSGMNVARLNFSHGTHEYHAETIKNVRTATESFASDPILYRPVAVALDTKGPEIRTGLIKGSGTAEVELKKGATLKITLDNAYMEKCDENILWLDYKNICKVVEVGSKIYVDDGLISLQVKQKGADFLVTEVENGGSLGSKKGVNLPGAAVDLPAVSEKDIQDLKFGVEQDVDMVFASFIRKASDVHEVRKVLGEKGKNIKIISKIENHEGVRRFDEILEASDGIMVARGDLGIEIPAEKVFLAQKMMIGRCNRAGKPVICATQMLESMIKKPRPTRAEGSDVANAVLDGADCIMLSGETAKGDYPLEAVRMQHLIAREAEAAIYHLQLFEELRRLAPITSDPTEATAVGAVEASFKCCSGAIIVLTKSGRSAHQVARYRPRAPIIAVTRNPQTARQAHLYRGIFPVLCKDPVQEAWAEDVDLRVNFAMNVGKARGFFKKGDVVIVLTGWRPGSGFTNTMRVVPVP
Pyruvate kinase (Leishmania mexicana), sequence (Q27686 2-499 E452W): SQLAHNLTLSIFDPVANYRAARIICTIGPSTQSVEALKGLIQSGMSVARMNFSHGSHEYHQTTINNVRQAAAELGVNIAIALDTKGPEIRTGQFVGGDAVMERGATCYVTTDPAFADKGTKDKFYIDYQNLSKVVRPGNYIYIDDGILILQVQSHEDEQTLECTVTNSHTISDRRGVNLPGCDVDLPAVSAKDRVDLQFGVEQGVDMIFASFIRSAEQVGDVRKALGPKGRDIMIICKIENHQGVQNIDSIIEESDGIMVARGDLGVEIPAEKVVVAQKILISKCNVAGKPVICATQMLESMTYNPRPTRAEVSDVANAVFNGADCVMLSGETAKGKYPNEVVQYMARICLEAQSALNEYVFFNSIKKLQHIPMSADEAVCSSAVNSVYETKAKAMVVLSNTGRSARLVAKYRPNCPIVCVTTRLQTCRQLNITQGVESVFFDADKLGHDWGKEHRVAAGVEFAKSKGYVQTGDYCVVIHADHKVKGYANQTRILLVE
Muscarinic acetylcholine receptor M1 (Rattus norvegicus), sequence (P08482 whole entry, looked up): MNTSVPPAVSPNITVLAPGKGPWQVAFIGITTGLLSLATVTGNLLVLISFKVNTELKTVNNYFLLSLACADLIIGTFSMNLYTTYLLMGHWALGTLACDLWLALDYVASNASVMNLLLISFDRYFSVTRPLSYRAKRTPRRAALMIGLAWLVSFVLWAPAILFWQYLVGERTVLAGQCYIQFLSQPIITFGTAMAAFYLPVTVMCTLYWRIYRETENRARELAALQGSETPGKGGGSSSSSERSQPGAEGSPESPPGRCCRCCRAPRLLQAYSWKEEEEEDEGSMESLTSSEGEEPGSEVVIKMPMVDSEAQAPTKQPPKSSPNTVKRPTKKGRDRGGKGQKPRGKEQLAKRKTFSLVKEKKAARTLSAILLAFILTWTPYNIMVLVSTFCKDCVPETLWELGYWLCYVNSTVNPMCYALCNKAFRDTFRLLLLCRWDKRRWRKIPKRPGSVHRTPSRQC
Alpha-galactosidase A (Homo sapiens), sequence (P06280 whole entry, looked up): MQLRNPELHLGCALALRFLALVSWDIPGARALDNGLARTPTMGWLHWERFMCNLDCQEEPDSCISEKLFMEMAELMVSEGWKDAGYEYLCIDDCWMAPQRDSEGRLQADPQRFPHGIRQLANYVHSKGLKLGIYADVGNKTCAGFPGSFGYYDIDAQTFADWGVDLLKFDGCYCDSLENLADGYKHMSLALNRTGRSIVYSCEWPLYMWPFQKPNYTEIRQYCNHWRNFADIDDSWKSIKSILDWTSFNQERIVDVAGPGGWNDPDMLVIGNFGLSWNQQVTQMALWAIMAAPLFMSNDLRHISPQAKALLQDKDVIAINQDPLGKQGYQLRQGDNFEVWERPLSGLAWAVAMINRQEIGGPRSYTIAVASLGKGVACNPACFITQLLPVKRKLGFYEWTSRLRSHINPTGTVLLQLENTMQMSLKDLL

On to `CCN(CC)CCCNC(=O)c1c(O)c2ccccc2n(Cc2ccccc2)c1=O`, for which the activity change, negative = inhibition in assay [1] is 27.1%. Further, the call in [2] was inactive. For the same molecule, the Potency in assay [3] is > 20.6 µM.
Take `O[C@@H]1CCCC[C@H]1N1CCC(c2ccccc2)CC1`: the activity change, negative = inhibition is -6.58% [at 38 µM] in [1] and -6.89% [at 38 µM] in assay [4]. Besides, the call in assay [2], in assay [6], in assay [7], in [9], in assay [13] and in [14] was inactive. The molecule was classed as inactive in assay [15], in assay [16] and in assay [17]. Moreover, the Potency in [3] is > 46 µM; in assay [5], > 46 µM; in [10] it was 14.1 µM (active). Further, the Potency entry in assay [8], in [11] and in assay [12] was “inactive” each time.
Turning to `CC1CN=C(Nc2ccc(N(C)C)cc2)S1` (configuration not stated), the activity change, negative = inhibition was 17.8% in [1] and -26.5% in assay [4]. Besides, in assay [2], the molecule was called inactive. Besides, the Potency in assay [3] was > 20.6 µM. Besides, in [18], the activation was 1.86%.
Regarding `O=C(CN1CCN(CCO)CC1)Nc1ccc(Cl)cc1C(=O)c1ccccc1`, the activity change, negative = inhibition was 3.2% in assay [1] and 5.95% in [4]. The molecule was called inactive in assay [2]. For the same molecule, the Potency in assay [3] was > 20.6 µM. For the same molecule, in assay [18], the activation is 0.98%.
With `CC[C@H](CO)NC(=O)[C@@H]1C=C2c3cccc4[nH]cc(c34)C[C@@H]2N(C)C1`, the activity change, negative = inhibition in assay [1] is 2.51% [at 38 µM]; in [4], -0.886% [at 38 µM]. The result in assay [2], in assay [6], in [7], in assay [9], in assay [13] and in assay [14] was inactive. Besides, the molecule was called inactive in assay [15], in [16] and in [17]. In addition, the Potency in assay [3] and in assay [5] was > 46 µM in each case. Moreover, in [12], the Potency result was “inactive”.
In the case of `CNc1ccc2oc(C[C@@H]3O[C@@]4(CC[C@H]3C)O[C@@H]([C@@H](C)C(=O)c3ccc[nH]3)[C@@H](C)C[C@H]4C)nc2c1C(=O)O`, the activity change, negative = inhibition in assay [1] is 6.83% [at 38 µM]; in [4] it was 90.4% [activator] [at 38 µM] (active). Also, the result in [2] and in [7] was inactive. Also, the Potency in assay [3] and in assay [5] was > 46 µM throughout.
As to `C/C(Cl)=C/CC1(CN2CCCC2=O)C(=O)NC(=O)NC1=O`, the activity change, negative = inhibition was -3.48% in assay [1] and 1.12% in assay [4]. The result in [2] was inactive. Moreover, the Potency in assay [3] is > 20.6 µM. Besides, the activation in assay [18] was 3.38%.
Take `O=C1NCCN2CCCC12` (configuration not stated): the activity change, negative = inhibition in assay [1] was 12%; in assay [4], -0.485%. The outcome in assay [2] was inactive. In addition, the Potency in assay [3] is > 20.6 µM. Besides, the activation in assay [18] was 9.17%.
As for `NC(=NCCC[C@@H](N)C(=O)O)N[N+](=O)[O-]`, the results for the activity change, negative = inhibition in assay [1] and in assay [4] were 2.85% [at 38 µM] and 2.93% [at 38 µM], respectively. The molecule was called inactive in assay [2], in [6] and in assay [7]. Besides, the Potency in [3] and in [5] was > 46 µM throughout.
Take `COCCOC(=O)C1=C(N)Oc2c(c(=O)oc3ccccc23)[C@@]12C(=O)Nc1ccccc12`: the activity change, negative = inhibition in assay [1] was 10.2%; in [4], -5.71%. In addition, the call in [2] was inactive. Besides, the Potency in assay [3] is > 20.6 µM. Further, in assay [18], the activation is -0.572%.
